Among all 5,500 compounds or so, about 2,000 (36%) were called active. Roughly 18% stayed inconclusive and do not appear here. Rule as the data show it: active = normalized growth mostly below about 0.91 (no sharp cut-off); inconclusive = no clear call, values can overlap the other calls; inactive = mostly above about 0.92. The list shows a part of the results.
Experiment: chemical genetic growth profiling, strain panel (AID 1159580);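 also: tested at 20 µM; growth read once vehicle control cultures reached saturation at 30 °C; 1 = growth at the plate median or of vehicle wells; lower values mean less growth of the strain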
Details: S. cerevisiae deletion strains, growth OD
[1] = locus YHR030C, strain SLT2, stronger effect = lower value

Measured: normalized growth

Cc1c(Nc2ncccc2C(=O)O)cccc1C(F)(F)F
inactive: locus YAL021C, strain ccr4, stronger effect = lower value 0.937 | locus YAL026C, strain drs2, stronger effect = lower value 0.979 | locus YAL030W, strain snc1, stronger effect = lower value 0.981 | locus YBL061C, strain skt5, stronger effect = lower value 0.981 | locus YBR009C, strain hhf1, stronger effect = lower value 0.967 | locus YBR023C, strain chs3, stronger effect = lower value 0.99 | locus YBR171W, strain sec66, stronger effect = lower value 0.969 | locus YBR231C, strain swc5, stronger effect = lower value 1.01 | locus YBR279W, strain paf1, stronger effect = lower value 0.987 | locus YCL011C, strain gbp2, stronger effect = lower value 0.979 | locus YCL016C, strain dcc1, stronger effect = lower value 0.975 | locus YCL069W, strain vba3, stronger effect = lower value 0.985 | locus YCR088W, strain abp1, stronger effect = lower value 0.979 | locus YDL005C, strain med2, stronger effect = lower value 0.986 | locus YDL040C, strain nat1, stronger effect = lower value 0.981 | locus YDR001C, strain nth1, stronger effect = lower value 0.964 | locus YDR069C, strain doa4, stronger effect = lower value 0.966 | locus YDR137W, strain rgp1, stronger effect = lower value 0.979 | locus YDR159W, strain sac3, stronger effect = lower value 0.999 | locus YDR195W, strain ref2 0.955 | locus YDR297W, strain sur2, stronger effect = lower value 0.996 | locus YDR334W, strain swr1, stronger effect = lower value 0.961 | locus YDR335W, strain msn5, stronger effect = lower value 0.983 | locus YDR392W, strain spt3, stronger effect = lower value 1 | locus YEL003W, strain gim4, stronger effect = lower value 0.974 | locus YEL037C, strain rad23, stronger effect = lower value 0.989 | locus YEL061C, strain CIN8 (second series), stronger effect = lower value 0.981 | locus YER015W, strain faa2, stronger effect = lower value 0.988 | locus YER016W, strain bim1, stronger effect = lower value 0.978 | locus YER111C, strain swi4, stronger effect = lower value 0.963 | locus YER155C, strain BEM2 (second series), stronger effect = lower value 1.01 | locus YFR010W, strain ubp6, stronger effect = lower value 0.978 | locus YGL167C, strain pmr1, stronger effect = lower value 0.952 | locus YGL173C, strain kem1, stronger effect = lower value 0.984 | locus YGL227W, strain vid30, stronger effect = lower value 0.978 | locus YGL240W, strain doc1, stronger effect = lower value 1.02 | locus YGL253W, strain hxk2, stronger effect = lower value 0.968 | locus YHR013C, strain ard1, stronger effect = lower value 0.958 | locus YHR027C, strain rpn1, stronger effect = lower value 0.971 | [1] 0.947 | locus YHR079C, strain IRE1, stronger effect = lower value 0.974 | locus YHR142W, strain chs7, stronger effect = lower value 0.96 | locus YJL092W, strain hpr5, stronger effect = lower value 0.961 | locus YJL095W, strain BCK1 (second series), stronger effect = lower value 0.983 | locus YJL095W, strain BCK1, stronger effect = lower value 0.989 | locus YJL115W, strain asf1, stronger effect = lower value 0.958 | locus YJL129C, strain trk1, stronger effect = lower value 0.955 | locus YJL154C, strain vps35, stronger effect = lower value 0.972 | locus YJL164C, strain tpk1, stronger effect = lower value 0.97 | locus YJL166W, strain qcr8, stronger effect = lower value 0.994 | locus YJL187C, strain SWE1, stronger effect = lower value 0.992 | locus YJR066W, strain TOR1, stronger effect = lower value 0.928 | locus YKL160W, strain elf1, stronger effect = lower value 0.967 | locus YKR026C, strain gcn3, stronger effect = lower value 0.972 | locus YKR091W, strain srl3, stronger effect = lower value 0.97 | locus YLL001W, strain dnm1, stronger effect = lower value 0.981 | locus YLL026W, stronger effect = lower value 0.978 | locus YLL041C, strain sdh2, stronger effect = lower value 0.953 | locus YLR027C, strain aat2, stronger effect = lower value 0.993 | locus YLR113W, strain HOG1, stronger effect = lower value 0.991 | locus YLR221C, strain rsa3, stronger effect = lower value 0.997 | locus YLR258W, strain gsy2, stronger effect = lower value 0.969 | locus YLR262C, strain YPT6 (second series), stronger effect = lower value 1.02 | locus YLR320W, strain mms22, stronger effect = lower value 1.01 | locus YLR342W, strain FKS1, stronger effect = lower value 0.988 | locus YLR357W, strain rsc2, stronger effect = lower value 0.952 | locus YLR370C, strain arc18, stronger effect = lower value 0.963 | locus YLR384C, strain iki3, stronger effect = lower value 1 | locus YML120C, strain ndi1, stronger effect = lower value 0.974 | locus YMR058W, strain fet3, stronger effect = lower value 0.972 | locus YMR125W, strain sto1, stronger effect = lower value 0.945 | locus YMR129W, stronger effect = lower value 0.972 | locus YMR205C, strain PFK2, stronger effect = lower value 0.977 | locus YMR231W, strain pep5, stronger effect = lower value 0.983 | locus YNL071W, strain lat1, stronger effect = lower value 0.981 | locus YNL183C, strain NPR1, stronger effect = lower value 0.954 | locus YNL209W, strain ssb2, stronger effect = lower value 0.983 | locus YNL248C, strain rpa49, stronger effect = lower value 0.996 | locus YNL322C, strain KRE1 (second series), stronger effect = lower value 0.97 | locus YNR049C, strain mso1, stronger effect = lower value 0.962 | locus YOR001W, strain rrp6, stronger effect = lower value 0.983 | locus YOR070C, strain gyp1, stronger effect = lower value 0.989 | locus YOR080W, strain dia2, stronger effect = lower value 0.979 | locus YOR083W, strain WHI5, stronger effect = lower value 0.98 | locus YOR106W, strain vam3, stronger effect = lower value 0.957 | locus YOR231W, strain MKK1, stronger effect = lower value 0.982 | locus YOR265W, strain rbl2, stronger effect = lower value 0.968 | locus YOR270C, strain vph1, stronger effect = lower value 0.983 | locus YOR290C, strain snf2, stronger effect = lower value 0.943 | locus YPL051W, strain arl3, stronger effect = lower value 1.01 | locus YPL078C, strain atp4, stronger effect = lower value 0.951 | locus YPL106C, strain sse1, stronger effect = lower value 0.982 | locus YPL240C, strain hsp82, stronger effect = lower value 0.98 | locus YPL256C, strain CLN2, stronger effect = lower value 0.951

O=C(COC(=O)c1ccccc1Nc1cccc(F)c1)c1ccccc1
inactive: locus YAL013W, strain DEP1, stronger effect = lower value 0.98 | locus YBR229C, strain ROT2, stronger effect = lower value 0.994 | locus YDL101C, strain DUN1, stronger effect = lower value 1.01 | locus YDL134C, strain PPH21, stronger effect = lower value 0.997 | locus YDR150W, strain NUM1, stronger effect = lower value 1.01 | locus YEL061C, strain CIN8, stronger effect = lower value 0.989 | locus YGR078C, strain PAC10, stronger effect = lower value 0.982 | [1] 0.93 | locus YHR087W, strain rtc3, stronger effect = lower value 1 | locus YJR043C, strain POL32, stronger effect = lower value 0.986 | locus YJR075W, strain HOC1, stronger effect = lower value 1.03 | locus YKL190W, strain CNB1, stronger effect = lower value 0.989 | locus YLR039C, strain RIC1, stronger effect = lower value 1.01 | locus YLR058C, strain SHM2 (second series), stronger effect = lower value 0.989 | locus YLR085C, strain ARP6, stronger effect = lower value 0.916 | locus YLR262C, strain YPT6, stronger effect = lower value 1.02 | locus YML094W, strain GIM5, stronger effect = lower value 0.996 | locus YMR219W, strain ESC1, stronger effect = lower value 0.997 | locus YMR263W, strain SAP30, stronger effect = lower value 0.997 | locus YMR307W, strain GAS1, stronger effect = lower value 0.882 | locus YNL128W, strain TEP1, stronger effect = lower value 0.987 | locus YNL153C, strain GIM3, stronger effect = lower value 0.99 | locus YNL298W, strain CLA4 (second series), stronger effect = lower value 0.97 | locus YNL322C, strain KRE1, stronger effect = lower value 0.981 | locus YNR030W, strain Alg12, stronger effect = lower value 0.978 | locus YPL055C, strain LGE1, stronger effect = lower value 1.01 | locus YPL241C, strain CIN2, stronger effect = lower value 0.96 | locus YPR135W, strain CTF4, stronger effect = lower value 1.01

Source: PubChem BioAssay AID1159580 (chemical genetic matrix, 2015)
